From PubChem BioAssay (NCI)
About 79,000 compounds went through this panel and 15% of them were active in at least one assay; those are over-represented in the sample as a whole. Calls of active or inactive are those of the source. Rule as the data show it: active = growth inhibition above about 70%; inactive = the rest.

Legend:
[1] = NCI Yeast Anticancer Drug Screen. Data for the rad52 strain (AID 147);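 also: 0% = growth of vehicle-treated control cultures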; settings: S. cerevisiae rad52 mutant growth inhibition, active compounds read high
Method in brief: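 Compounds are applied to a genetically defined yeast strain lacking normal DNA damage repair, and inhibition of growth is expressed relative to cultures given vehicle only.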

[2] = NCI Yeast Anticancer Drug Screen. Data for the wt1 strain (AID 149);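 also: 0% = growth of vehicle-treated wt1 cultures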; settings: S. cerevisiae wt1 strain (SPY 50644) growth inhibition, active compounds read high
Method in brief: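 The wt1 strain was treated with compounds, and growth was compared with vehicle-treated cultures to give inhibition.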

[3] = NCI Yeast Anticancer Drug Screen. Data for the rad50EPP+ strain (AID 151);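 also: 0% = growth of vehicle-treated control cultures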; settings: S. cerevisiae rad50 mutant strain, active compounds read high
Method in brief: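 Compounds were applied to the rad50EPP+ yeast strain, which bears a defined DNA repair alteration, and growth inhibition was determined relative to vehicle-treated cultures.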

[4] = NCI Yeast Anticancer Drug Screen. Data for the mgt1 strain (AID 153); settings: S. cerevisiae mgt1 mutant growth inhibition, active compounds read high
Method in brief: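 Strain: mgt1 yeast, one of a set carrying defined DNA damage repair or cell cycle control alterations. Compound-treated growth compared with vehicle.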

[5] = NCI Yeast Anticancer Drug Screen. Data for the rad50 strain (AID 155);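 also: 0% = growth of vehicle-only cultures of the same strain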; settings: S. cerevisiae rad50 strain growth inhibition, active compounds read high
Method in brief: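 Cells are treated with compound, grown, and their growth is then scored against vehicle-only cultures of the same repair-deficient yeast strain.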

[6] = NCI Yeast Anticancer Drug Screen. Data for the mec2-1 strain (AID 157); settings: S. cerevisiae mec2-1 strain, active compounds read high
Method in brief: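 Strain: mec2-1 (DNA repair/cell cycle alteration). Compound exposure, then growth measured; inhibition expressed relative to vehicle.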

[7] = NCI Yeast Anticancer Drug Screen. Data for the sgs1 mgt1 strain (AID 161);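 also: 0% = growth of cultures given vehicle only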; settings: S. cerevisiae sgs1 mgt1 strain, active compounds read high
Method in brief: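 Read-out: growth inhibition vs vehicle controls. Cells: mutant yeast strain deficient in DNA damage repair.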

[8] = NCI Yeast Anticancer Drug Screen. Data for the cln2 rad14 strain (AID 165);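 also: 0% = growth equal to vehicle treated cultures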; settings: S. cerevisiae cln2 rad14 strain, active compounds read high
Method in brief: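 Compounds are applied to the cln2 rad14 yeast strain, and growth is then compared with that of vehicle-treated cultures to give inhibition.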

[9] = NCI Yeast Anticancer Drug Screen. Data for the bub3 strain (AID 167); settings: S. cerevisiae bub3 mutant strain, active compounds read high
Method in brief: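 Part of a panel of yeast mutants defective in DNA damage repair or cell cycle regulation. Each strain is grown with compound, and inhibition is calculated relative to solvent-treated cultures.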

[10] = NCI Yeast Anticancer Drug Screen. Data for the mlh1 strain (AID 171);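 also: 0% = growth of vehicle-treated control cultures of the same strain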; settings: S. cerevisiae mlh1 strain growth inhibition, active compounds read high
Method in brief: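 Growth of the mutant yeast strain after compound exposure, expressed as inhibition relative to vehicle-only controls.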

[11] = NCI Yeast Anticancer Drug Screen. Data for the sgs1 strain (AID 173);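 also: 0% = growth of vehicle-only control cultures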; settings: S. cerevisiae sgs1 mutant, active compounds read high
Method in brief: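 Growth of a yeast strain bearing a defined genetic alteration is measured after compound treatment. Inhibition is expressed relative to vehicle-only controls.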

[12] = NCI Yeast Anticancer Drug Screen. Data for the mlh1 rad18 strain (AID 175); settings: S. cerevisiae mlh1 rad18 strain growth inhibition, active compounds read high
Method in brief: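 Read-out is yeast growth inhibition, calculated against vehicle-only controls. The compound was applied to a strain engineered with DNA damage repair alterations.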

[13] = NCI Yeast Anticancer Drug Screen. Data for the rad18 strain (AID 177); settings: S. cerevisiae rad18 mutant growth inhibition, active compounds read high
Method in brief: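 Growth of the mutant yeast strain after compound exposure, normalised to vehicle-only cultures.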

[14] = NCI Yeast Anticancer Drug Screen. Data for the rad14 strain (AID 159);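 also: 0% = growth of vehicle-treated control cultures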; settings: S. cerevisiae rad14 strain growth inhibition, active compounds read high
Method in brief: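 Readout: yeast growth inhibition, referenced to vehicle-only cultures. Strain bears a defined alteration in DNA damage repair.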

[15] = NCI Yeast Anticancer Drug Screen. Data for the CLN2oe strain (AID 163);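 also: 0% = growth of vehicle-only control cultures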; settings: S. cerevisiae CLN2oe strain, active compounds read high
Method in brief: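 Growth of a genetically modified yeast strain is measured after compound exposure and compared with cultures given vehicle alone.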

[16] = NCI Yeast Anticancer Drug Screen. Data for the wt2 strain (AID 169);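 also: 0% = growth of vehicle-treated yeast cultures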; settings: S. cerevisiae wt2 strain growth inhibition, active compounds read high
Method in brief: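 This strain belongs to a panel of yeast strains with defined genetic alterations in DNA damage repair or cell cycle control. Compounds are applied, and growth inhibition is measured against vehicle-treated cultures.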

[17] = at 5.0 µM (retest, dose inferred, filed as 0.5)
[18] = at 50.0 µM (retest, dose inferred, filed as 5.0)

Measured: growth inhibition

O=[N+]([O-])/C=C/c1ccc2ccccc2c1
inactive: [1]; at 1.2 µM 28% | [2]; at 1.2 µM -1% | [2]; at 3.7 µM 7% | [3]; at 1.2 µM 67% | [4]; at 1.2 µM -1% | [4]; at 3.7 µM 61% | [5]; at 1.2 µM 33% | [5]; [17] 1% | [6]; at 1.2 µM 2% | [6]; [17] 33% | [7]; [17] -35% | [9]; at 1.2 µM 6% | [9]; at 3.7 µM 61% | [10]; at 1.2 µM 1% | [10]; at 3.7 µM 38% | [11]; at 1.2 µM 23% | [12]; [17] -256% | [13]; at 1.2 µM 6% | [13]; at 3.7 µM 48%
active: [1]; at 3.7 µM 72% | [1]; at 11.0 µM 100% | [1]; at 33.0 µM 100% | [1]; at 100.0 µM 99% | [2]; at 11.0 µM 99% | [2]; at 33.0 µM 100% | [2]; at 100.0 µM 100% | [3]; at 3.7 µM 98% | [3]; at 11.0 µM 99% | [3]; at 33.0 µM 99% | [3]; at 100.0 µM 99% | [4]; at 11.0 µM 100% | [4]; at 33.0 µM 100% | [4]; at 100.0 µM 99% | [5]; at 3.7 µM 95% | [5]; at 11.0 µM 100% | [5]; at 33.0 µM 100% | [5]; [18] 90% | [5]; at 50.0 µM 99.1% | [5]; at 100.0 µM 99% | [6]; at 3.7 µM 89% | [6]; at 11.0 µM 100% | [6]; at 33.0 µM 100% | [6]; [18] 96% | [6]; at 50.0 µM 99.2% | [6]; at 100.0 µM 97% | [7]; [18] 95% | [7]; at 50.0 µM 99.3% | [8]; [17] 98% | [8]; [18] 93% | [8]; at 50.0 µM 98.2% | [9]; [17] 98% | [9]; at 11.0 µM 99% | [9]; at 33.0 µM 99% | [9]; [18] 94% | [9]; at 50.0 µM 98.8% | [9]; at 100.0 µM 99% | [10]; at 11.0 µM 100% | [10]; at 33.0 µM 100% | [10]; at 100.0 µM 100% | [11]; at 3.7 µM 98% | [11]; at 11.0 µM 100% | [11]; at 33.0 µM 100% | [11]; at 100.0 µM 100% | [12]; [18] 93% | [12]; at 50.0 µM 98.8% | [13]; at 11.0 µM 99% | [13]; at 33.0 µM 100% | [13]; at 100.0 µM 99%

C[C@H](CCC(=O)NN)[C@H]1CC[C@H]2[C@@H]3CC[C@@H]4C[C@H](O)CC[C@]4(C)[C@H]3CC[C@]12C
active: [9]; [18] 73% | [9]; at 50.0 µM 89.2% | [12]; at 50.0 µM 92.2%
inactive: [1]; at 1.2 µM -2% | [1]; at 3.7 µM 0% | [1]; at 11.0 µM 0% | [1]; at 33.0 µM 6% | [1]; at 100.0 µM 10% | [2]; at 1.2 µM 1% | [2]; at 3.7 µM 0% | [2]; at 11.0 µM 0% | [2]; at 33.0 µM 0% | [2]; at 100.0 µM 3% | [3]; at 1.2 µM 0% | [3]; at 3.7 µM 4% | [3]; at 11.0 µM 4% | [3]; at 33.0 µM 6% | [3]; at 100.0 µM 18% | [5]; at 1.2 µM 1% | [5]; at 3.7 µM 1% | [5]; [17] 12% | [5]; at 11.0 µM 9% | [5]; at 33.0 µM -1% | [5]; [18] 45% | [5]; at 50.0 µM 60% | [5]; at 100.0 µM 5% | [6]; at 1.2 µM 3% | [6]; at 3.7 µM 3% | [6]; [17] 0% | [6]; at 11.0 µM 3% | [6]; at 33.0 µM 5% | [6]; [18] 7% | [6]; at 50.0 µM 40.2% | [6]; at 100.0 µM 17% | [14]; at 1.2 µM 0% | [14]; at 3.7 µM -3% | [14]; at 11.0 µM 0% | [14]; at 33.0 µM -5% | [14]; at 100.0 µM 12% | [7]; [17] 3% | [7]; [18] 51% | [7]; at 50.0 µM 35.3% | [15]; at 1.2 µM -4% | [15]; at 3.7 µM 2% | [15]; at 11.0 µM 5% | [15]; at 33.0 µM 2% | [15]; at 100.0 µM 16% | [8]; [17] -4% | [8]; [18] 54% | [8]; at 50.0 µM 54.4% | [9]; at 1.2 µM -3% | [9]; at 3.7 µM 1% | [9]; [17] -18% | [9]; at 11.0 µM 8% | [9]; at 33.0 µM 1% | [9]; at 100.0 µM -3% | [16]; at 1.2 µM -2% | [16]; at 3.7 µM -2% | [16]; at 11.0 µM -2% | [16]; at 33.0 µM -1% | [16]; at 100.0 µM 2% | [10]; at 1.2 µM 3% | [10]; at 3.7 µM 2% | [10]; at 11.0 µM 2% | [10]; at 33.0 µM -14% | [10]; at 100.0 µM 4% | [11]; at 1.2 µM 2% | [11]; at 3.7 µM 3% | [11]; at 11.0 µM 4% | [11]; at 33.0 µM 4% | [11]; at 100.0 µM 6% | [12]; [17] 21% | [12]; [18] 44% | [13]; at 1.2 µM -5% | [13]; at 3.7 µM -4% | [13]; at 11.0 µM 5% | [13]; at 33.0 µM 0% | [13]; at 100.0 µM 3%

COC1=CC(=O)C(C2(OC(C)C)OC(=O)C(Cl)=C2Cl)=CC1=O (stereo unspecified)
inactive: [1]; at 1.2 µM 1% | [1]; at 3.7 µM 22% | [2]; at 1.2 µM 1% | [2]; at 3.7 µM 8% | [3]; at 1.2 µM 8% | [3]; at 3.7 µM 48% | [4]; at 1.2 µM -3% | [4]; at 3.7 µM 17% | [5]; at 1.2 µM 1% | [5]; at 3.7 µM 33% | [5]; [17] 56% | [6]; at 1.2 µM 8% | [6]; at 3.7 µM 65% | [6]; [17] 47% | [7]; [17] 53% | [15]; at 1.2 µM 0% | [9]; at 1.2 µM 0% | [9]; at 3.7 µM 34% | [9]; [17] 30% | [9]; at 50.0 µM 59.9% | [10]; at 1.2 µM 2% | [10]; at 3.7 µM 27% | [12]; [17] 43% | [13]; at 1.2 µM 7% | [13]; at 3.7 µM 49%
active: [1]; at 11.0 µM 99% | [1]; at 33.0 µM 99% | [1]; at 100.0 µM 99% | [2]; at 11.0 µM 97% | [2]; at 33.0 µM 99% | [2]; at 100.0 µM 99% | [3]; at 11.0 µM 94% | [3]; at 33.0 µM 99% | [3]; at 100.0 µM 99% | [4]; at 11.0 µM 99% | [4]; at 33.0 µM 99% | [4]; at 100.0 µM 99% | [5]; at 11.0 µM 99% | [5]; at 33.0 µM 99% | [5]; [18] 99% | [5]; at 50.0 µM 96.2% | [5]; at 100.0 µM 99% | [6]; at 11.0 µM 100% | [6]; at 33.0 µM 100% | [6]; [18] 99% | [6]; at 50.0 µM 86.7% | [6]; at 100.0 µM 99% | [7]; [18] 99% | [7]; at 50.0 µM 99.5% | [15]; at 3.7 µM 87% | [15]; at 11.0 µM 99% | [15]; at 33.0 µM 99% | [15]; at 100.0 µM 99% | [9]; at 11.0 µM 99% | [9]; at 33.0 µM 99% | [9]; [18] 99% | [9]; at 100.0 µM 99% | [10]; at 11.0 µM 99% | [10]; at 33.0 µM 99% | [10]; at 100.0 µM 99% | [12]; [18] 99% | [12]; at 50.0 µM 91.8% | [13]; at 11.0 µM 99% | [13]; at 33.0 µM 99% | [13]; at 100.0 µM 99%
